# From the supplement of paper PMC8728848
# The full list was thinned out, with the strongest signals kept by preference.
# How the values were obtained:
# Experiment in all cases: glycan array binding signal (z-score within array); higher = stronger binding
# Settings in all cases: glycan notation: IUPAC condensed, linker removed
# [1] = target: Fuc(a1-2)Gal(b1-4)Fuc(a1-3)]GlcNAc(b1-2)Man(a1-3)[Fuc(a1-2)Gal(b1-4)[Fuc(a1-3)]GlcNAc(b1-2)Man(a1-6)]Man(b1-4)GlcNAc(b1-4)GlcNAc
# How it was run: (§1)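 The binding signal is a Z-score computed within each array. Data were drawn from 3228 arrays in the Consortium for Functional Glycomics database, restricted to those with a known protein sequence. Scores were averaged over arrays of the same protein sequence at different concentrations or buffers, and over linkers, and negative values can be taken as non-binding.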
# [2] = target: Fuc(a1-2)Gal(b1-4)GlcNAc
# How it was run: as §1
# [3] = target: Fuc(a1-2)Gal(b1-4)[Fuc(a1-3)]GlcNAc(b1-2)[Fuc(a1-2)Gal(b1-4)[Fuc(a1-3)]GlcNAc(b1-4)]Man(a1-3)[Fuc(a1-2)Gal(b1-4)[Fuc(a1-3)]GlcNAc(b1-2)Man(a1-6)]Man(b1-4)GlcNAc(b1-4)GlcNAc
# How it was run: as §1
# [4] = target: Fuc(a1-2)Gal6S(b1-4)Glc
# How it was run: as §1
# [5] = target: Fuc(a1-2)[GalNAc(a1-3)]Gal(b1-3)GlcNAc(b1-3)GalNAc
# How it was run: as §1
# [6] = target: Fuc(a1-2)[GalNAc(b1-3)]Gal
# How it was run: as §1
# [7] = target: Fuc(a1-3)[Gal(b1-4)]GlcNAc(b1-6)GalNAc
# How it was run: as §1
# [8] = target: Fuc(a1-4)GlcNAc
# How it was run: as §1
# [9] = target: Gal(a1-2)Gal
# How it was run: as §1
# [10] = target: Gal(a1-3)Gal
# How it was run: as §1
# [11] = target: Gal(a1-3)Gal(b1-3)GlcNAc
# How it was run: as §1
# [12] = target: Gal(a1-3)Gal(b1-3)GlcNAc(b1-2)Man
# How it was run: as §1
# [13] = target: Gal(a1-3)Gal(b1-4)GlcNAc(b1-2)Man
# How it was run: as §1
# [14] = target: Gal(a1-4)Gal(b1-4)GlcNAc(b1-3)Gal(b1-4)Glc
# How it was run: as §1
# [15] = target: Gal(b1-3)GalNAc(b1-3)Gal
# How it was run: as §1
# [16] = target: Gal(b1-3)GalNAc(b1-4)Gal(b1-4)Glc
# How it was run: as §1
# [17] = target: Gal(b1-3)GlcNAc(b1-3)Gal(b1-4)GlcNAc
# How it was run: as §1
# [18] = target: Gal(b1-4)GlcNAc(b1-2)Man(a1-3)[Gal(b1-4)GlcNAc(b1-2)Man(a1-6)][GlcNAc(b1-4)]Man(b1-4)GlcNAc(b1-4)[Fuc(a1-6)]GlcNAc
# How it was run: as §1
# [19] = target: Gal(b1-4)GlcNAc(b1-2)Man(a1-3)[Man(a1-6)]Man(b1-4)GlcNAc(b1-4)GlcNAc
# How it was run: as §1
# [20] = target: Gal(b1-4)GlcNAc(b1-3)Gal(b1-4)GlcNAc(b1-2)[Gal(b1-4)GlcNAc(b1-3)Gal(b1-4)GlcNAc(b1-6)]Man(a1-6)[Gal(b1-4)GlcNAc(b1-3)Gal(b1-4)GlcNAc(b1-2)Man(a1-3)]Man(b1-4)GlcNAc(b1-4)GlcNAc
# How it was run: as §1
# [21] = target: Gal(b1-4)GlcNAc(b1-3)Gal(b1-4)GlcNAc(b1-3)GalNAc
# How it was run: as §1
# [22] = target: Gal3S(b1-4)Glc
# How it was run: as §1
# [23] = target: Gal6S(b1-4)Glc
# How it was run: as §1
# [24] = target: GalNAc(b1-3)Gal
# How it was run: as §1
# [25] = target: GalNAc(b1-3)Gal(a1-6)Gal(b1-4)Glc
# How it was run: as §1
# [26] = target: GalNAc3S(b1-4)[Fuc(a1-3)]GlcNAc
# How it was run: as §1
# [27] = target: Glc(b1-6)Glc
# How it was run: as §1
# [28] = target: GlcA3S(b1-3)Gal(b1-4)GlcNAc(b1-3)Gal(b1-4)Glc
# How it was run: as §1
# [29] = target: GlcNAc(b1-2)[GlcNAc(b1-4)]Man(a1-3)[GlcNAc(b1-4)][GlcNAc(b1-2)Man(a1-6)]Man(b1-4)GlcNAc(b1-4)GlcNAc
# How it was run: as §1
# [30] = target: GlcNAc(b1-2)[GlcNAc(b1-6)]Man(a1-6)[GlcNAc(b1-4)][GlcNAc(b1-2)Man(a1-3)]Man(b1-4)GlcNAc(b1-4)GlcNAc
# How it was run: as §1
# [31] = target: GlcNAc(b1-3)Gal(b1-4)GlcNAc(b1-2)[GlcNAc(b1-3)Gal(b1-4)GlcNAc(b1-6)]Man(a1-6)[GlcNAc(b1-3)Gal(b1-4)GlcNAc(b1-2)Man(a1-3)]Man(b1-4)GlcNAc(b1-4)GlcNAc
# How it was run: as §1
# [32] = target: GlcNAc(b1-3)Gal(b1-4)GlcNAc(b1-3)Gal(b1-4)GlcNAc
# How it was run: as §1
# [33] = target: GlcNAc(b1-4)GlcNAc(b1-4)GlcNAc(b1-4)GlcNAc(b1-4)GlcNAc
# How it was run: as §1
# [34] = target: Kdn(a2-6)Gal(b1-4)GlcNAc
# How it was run: as §1
# [35] = target: Man(a1-2)Man(a1-3)[Man(a1-6)]Man(a1-6)[Man(a1-2)Man(a1-3)]Man(b1-4)GlcNAc(b1-4)GlcNAc
# How it was run: as §1
# [36] = target: MurNAc(b1-4)GlcNAc
# How it was run: as §1
# [37] = target: Neu5Ac(a2-3)Gal(b1-3)GalNAc(b1-4)[Neu5Ac(a2-3)]Gal(b1-4)Glc
# How it was run: as §1
# [38] = target: Neu5Ac(a2-3)Gal(b1-3)GlcNAc(b1-2)Man(a1-3)[Neu5Ac(a2-3)Gal(b1-3)GlcNAc(b1-2)Man(a1-6)]Man(b1-4)GlcNAc(b1-4)GlcNAc
# How it was run: as §1
# [39] = target: Neu5Ac(a2-3)Gal(b1-3)GlcNAc6S
# How it was run: as §1
# [40] = target: Neu5Ac(a2-3)Gal(b1-3)[Fuc(a1-4)]GlcNAc(b1-3)Gal(b1-3)[Fuc(a1-4)]GlcNAc
# How it was run: as §1
# [41] = target: Neu5Ac(a2-3)Gal(b1-3)[Fuc(a1-4)]GlcNAc(b1-3)Gal(b1-4)[Fuc(a1-3)]GlcNAc
# How it was run: as §1
# [42] = target: Neu5Ac(a2-3)Gal(b1-4)GlcNAc(b1-2)Man
# How it was run: as §1
# [43] = target: Neu5Ac(a2-3)Gal(b1-4)GlcNAc(b1-3)Gal(b1-3)GlcNAc
# How it was run: as §1
# [44] = target: Neu5Ac(a2-3)Gal(b1-4)GlcNAc6S
# How it was run: as §1
# [45] = target: Neu5Ac(a2-3)Gal(b1-4)[Fuc(a1-3)]GlcNAc
# How it was run: as §1
# [46] = target: Neu5Ac(a2-3)[Neu5Ac(a2-6)]GalNAc
# How it was run: as §1
# [47] = target: Neu5Ac(a2-6)Gal(b1-4)GlcNAc(b1-2)Man(a1-6)[Gal(b1-4)GlcNAc(b1-2)Man(a1-3)]Man(b1-4)GlcNAc(b1-4)GlcNAc
# How it was run: as §1
# [48] = target: Neu5Ac(a2-6)Gal(b1-4)GlcNAc(b1-3)Gal(b1-4)GlcNAc(b1-2)Man(a1-3)[Neu5Ac(a2-6)Gal(b1-4)GlcNAc(b1-3)Gal(b1-4)GlcNAc(b1-2)Man(a1-6)]GalNAc
# How it was run: as §1
# [49] = target: Neu5Ac(a2-6)Gal(b1-4)GlcNAc(b1-3)Gal(b1-4)GlcNAc(b1-3)GalNAc
# How it was run: as §1
# [50] = target: Neu5Ac(a2-6)GalNAc(b1-4)GlcNAc6S
# How it was run: as §1
# [51] = target: Neu5Ac(a2-8)Neu5Ac(a2-3)[Gal(b1-3)GalNAc(b1-4)]Gal(b1-4)Glc
# How it was run: as §1
# [52] = target: Neu5Gc(a2-3)Gal(b1-3)[Fuc(a1-4)]GlcNAc
# How it was run: as §1
# [53] = target: Neu5Gc(a2-3)Gal(b1-4)[Fuc(a1-3)]GlcNAc
# How it was run: as §1
# [54] = target: Neu5Gc(b2-6)Gal(b1-4)GlcNAc
# How it was run: as §1
binder,measurement,setting,value
"CD34 (Homo sapiens), P28906 (protein) MGSSHHHHHHSSGLVPRGSHMSTSLATSPTKPYTSSSPILSDIKAEIKCSGIREVKLTQGICLEQNKTSSCAEFKKDRGEGLARVLCGEEQADADAGAQVCSLLLAQSEVRPQCLLLVLANRTEISSKLQLMKKHQSDLKKLGILDFTEQDVASHQSYSQKT",glycan array binding signal (z-score),[1],1.89
same,glycan array binding signal (z-score),[2],0.713
same,glycan array binding signal (z-score),[3],1.72
same,glycan array binding signal (z-score),[4],0.088
same,glycan array binding signal (z-score),[5],1.77
same,glycan array binding signal (z-score),[6],-0.335
same,glycan array binding signal (z-score),[7],-0.245
same,glycan array binding signal (z-score),[8],0.624
same,glycan array binding signal (z-score),[9],-0.315
same,glycan array binding signal (z-score),[10],0.754
same,glycan array binding signal (z-score),[11],0.398
same,glycan array binding signal (z-score),[12],0.084
same,glycan array binding signal (z-score),[13],-1.01
same,glycan array binding signal (z-score),[14],-0.647
same,glycan array binding signal (z-score),[15],-0.13
same,glycan array binding signal (z-score),[16],0.08
same,glycan array binding signal (z-score),[17],-0.549
same,glycan array binding signal (z-score),[18],-0.754
same,glycan array binding signal (z-score),[19],-0.73
same,glycan array binding signal (z-score),[20],2.58
same,glycan array binding signal (z-score),[21],1.97
same,glycan array binding signal (z-score),[22],1.83
same,glycan array binding signal (z-score),[23],-0.308
same,glycan array binding signal (z-score),[24],1.82
same,glycan array binding signal (z-score),[25],-1.07
same,glycan array binding signal (z-score),[26],0.211
same,glycan array binding signal (z-score),[27],-1.19
same,glycan array binding signal (z-score),[28],-0.551
same,glycan array binding signal (z-score),[29],-0.524
same,glycan array binding signal (z-score),[30],-0.731
same,glycan array binding signal (z-score),[31],-0.175
same,glycan array binding signal (z-score),[32],-0.666
same,glycan array binding signal (z-score),[33],0.087
same,glycan array binding signal (z-score),[34],-0.352
same,glycan array binding signal (z-score),[35],-0.726
same,glycan array binding signal (z-score),[36],1.79
same,glycan array binding signal (z-score),[37],2.63
same,glycan array binding signal (z-score),[38],2.09
same,glycan array binding signal (z-score),[39],0.142
same,glycan array binding signal (z-score),[40],1.31
same,glycan array binding signal (z-score),[41],-0.478
same,glycan array binding signal (z-score),[42],1.1
same,glycan array binding signal (z-score),[43],-0.171
same,glycan array binding signal (z-score),[44],-0.319
same,glycan array binding signal (z-score),[45],-0.826
same,glycan array binding signal (z-score),[46],-0.204
same,glycan array binding signal (z-score),[47],-0.644
same,glycan array binding signal (z-score),[48],0.167
same,glycan array binding signal (z-score),[49],0.803
same,glycan array binding signal (z-score),[50],0.66
same,glycan array binding signal (z-score),[51],-0.858
same,glycan array binding signal (z-score),[52],0.294
same,glycan array binding signal (z-score),[53],1.71
same,glycan array binding signal (z-score),[54],-0.479
